The text below walks through data of PubChem BioAssay.

Activity calls are given as the source filed them. Unless noted, no rule for the calls is given here.

Experiment [1] can be described thus: inhibitors of CD8+ T cell-vesicle binding, pilot screen, LFA-1/ICAM-1 modulator project, MLPCN validation set, flow cytometry (AID 2523;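 active = response below a set limit, under 55% cells CD8-positive and vesicle-bound, and CD8 cells' 90th-percentile brightness under 279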;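 as to vesicle binding response: mean PE anti-B7-1 fluorescence of CD8+ cells relative to row control; 100% = QL9-loaded vesicles with DMSO vehicle in the same plate row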). As to conditions: 2C mouse CD8+ T cells, at 7 µM, stronger effect = lower value; double positive events: measured here: CD8+/vesicle+ event percentage.
The target in experiment [2] is Integrin beta-1 (Homo sapiens) + Integrin alpha-4 (Homo sapiens) (UniProt P13612+P05556). Description: inhibition of HUTS-21 binding to VLA-4, pilot screen, VLA-4 allosteric modulator project, U937 cells, HUTS-21 mAb, flow cytometry, validation set (AID 2674;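 active = inhibition above 50%, about 3 SD of the validation set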;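 also: antibody binding induced by the VLA-4 ligand LDV present at three times its Kd; 0% = LDV ligand with antibody and no compound and 100% = antibody without LDV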). As to conditions: HUTS-21 LIBS mAb binding, at 6.7 µM, stronger effect = higher value. (A flow cytometer gives signals particle by particle.)
Chain of Integrin beta-1 (Homo sapiens) + Integrin alpha-4 (Homo sapiens) (P05556 whole entry, looked up): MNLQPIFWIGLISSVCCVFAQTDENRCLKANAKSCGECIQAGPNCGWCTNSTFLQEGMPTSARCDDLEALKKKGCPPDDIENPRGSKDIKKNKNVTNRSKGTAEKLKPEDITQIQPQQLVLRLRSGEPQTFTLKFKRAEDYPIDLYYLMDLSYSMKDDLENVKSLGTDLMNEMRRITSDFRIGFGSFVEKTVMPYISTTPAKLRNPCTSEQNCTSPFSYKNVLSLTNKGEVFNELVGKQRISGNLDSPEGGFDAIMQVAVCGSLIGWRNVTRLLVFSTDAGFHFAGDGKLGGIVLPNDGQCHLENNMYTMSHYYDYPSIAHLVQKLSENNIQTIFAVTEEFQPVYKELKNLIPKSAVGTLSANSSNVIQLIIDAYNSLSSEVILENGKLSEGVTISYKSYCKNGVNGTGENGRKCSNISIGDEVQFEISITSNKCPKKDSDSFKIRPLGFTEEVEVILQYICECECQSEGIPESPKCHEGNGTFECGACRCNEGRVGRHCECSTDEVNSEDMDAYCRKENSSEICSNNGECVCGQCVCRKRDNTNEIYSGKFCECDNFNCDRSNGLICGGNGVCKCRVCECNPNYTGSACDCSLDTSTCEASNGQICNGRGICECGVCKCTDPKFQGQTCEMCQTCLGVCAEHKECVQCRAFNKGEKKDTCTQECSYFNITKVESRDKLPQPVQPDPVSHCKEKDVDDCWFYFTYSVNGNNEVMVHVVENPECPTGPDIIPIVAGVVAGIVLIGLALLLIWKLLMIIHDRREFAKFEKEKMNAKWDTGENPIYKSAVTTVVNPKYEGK
Chain of Integrin beta-1 (Homo sapiens) + Integrin alpha-4 (Homo sapiens) (P13612 whole entry, looked up): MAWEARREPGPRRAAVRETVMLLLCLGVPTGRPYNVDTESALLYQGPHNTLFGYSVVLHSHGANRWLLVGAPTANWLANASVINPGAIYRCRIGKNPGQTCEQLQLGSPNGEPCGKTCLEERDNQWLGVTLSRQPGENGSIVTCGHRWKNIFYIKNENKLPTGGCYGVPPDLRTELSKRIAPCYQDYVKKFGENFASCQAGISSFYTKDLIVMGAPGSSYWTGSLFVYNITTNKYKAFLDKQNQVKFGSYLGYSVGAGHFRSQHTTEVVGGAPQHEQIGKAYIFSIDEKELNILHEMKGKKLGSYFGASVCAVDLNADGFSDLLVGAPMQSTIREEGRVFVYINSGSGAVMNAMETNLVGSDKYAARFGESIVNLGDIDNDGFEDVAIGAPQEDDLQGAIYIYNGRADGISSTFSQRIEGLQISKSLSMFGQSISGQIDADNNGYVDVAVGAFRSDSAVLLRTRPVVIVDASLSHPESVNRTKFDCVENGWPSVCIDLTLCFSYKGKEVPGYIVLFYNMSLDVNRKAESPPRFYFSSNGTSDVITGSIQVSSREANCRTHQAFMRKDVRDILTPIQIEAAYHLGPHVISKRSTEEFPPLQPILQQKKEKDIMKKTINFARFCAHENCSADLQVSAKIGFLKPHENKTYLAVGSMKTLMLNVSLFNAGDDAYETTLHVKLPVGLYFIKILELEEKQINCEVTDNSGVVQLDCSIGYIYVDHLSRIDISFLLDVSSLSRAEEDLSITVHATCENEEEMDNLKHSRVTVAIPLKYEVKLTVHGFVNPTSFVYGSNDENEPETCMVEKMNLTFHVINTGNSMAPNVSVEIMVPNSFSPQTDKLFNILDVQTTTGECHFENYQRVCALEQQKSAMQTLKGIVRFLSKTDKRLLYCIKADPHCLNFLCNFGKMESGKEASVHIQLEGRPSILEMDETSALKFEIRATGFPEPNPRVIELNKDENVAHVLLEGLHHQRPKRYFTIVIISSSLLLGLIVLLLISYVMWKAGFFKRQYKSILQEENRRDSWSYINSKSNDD

Experiment [3] can be described thus: superoxide lowering in aged yeast cells, pilot screen, validation compound set (AID 2706;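 active = superoxide response below 65% of plate, a cut near 3 SD across the whole screen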;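 also: yeast exposed to compound for one week at 30 degrees C before staining; 100% = mean of all compound wells on the same plate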). As to conditions: S. cerevisiae aging, superoxide DHE fluorescence; at 10 µM; stronger effect = lower value.
Experiment [4] addresses Beta-adrenergic receptor kinase 1 (Homo sapiens) (UniProt P25098). The experiment can be described thus: GRK2 binders displacing RNA aptamer, biochemical, validation, human GRK2, bead flow cytometry (AID 488806;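 active = aptamer binding inhibition above 30%, about 3 SD of noise from non-fluorescent compounds; inactive = inhibition at or below 30%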). Particulars: bead-bound GRK2, FAM-aptamer displacement, at 10 µM, stronger effect = higher value.
The target of experiment [5] is Beta-2 adrenergic receptor (Homo sapiens) (UniProt P07550). The experiment can be described thus: beta2AR agonists driving receptor internalization, pilot screen, cell-based, FAP fluorogen, flow cytometry, validation set (AID 504459;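 active = percent response above 42, roughly 3 SD of non-fluorescent test compounds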;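 also: agonist-driven loss of surface beta2AR via internalization measured by FAP dye flow cytometry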). Particulars: Am2.2-beta2AR cells, FAP surface receptor flow cytometry; at 10 µM; stronger effect = higher value.
Experiment [6] has as its target AP-2 complex subunit beta (Homo sapiens) (UniProt P63010). The experiment can be described thus: inhibitors of arrestin peptide binding to AP2, pilot screen, biochemical, validation set, GST-AP2 beads, flow cytometry (AID 504541;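 active = inhibition above 54%, about 3 SD of non-fluorescent compounds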;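 also: AP2 carries R879A mutation and is captured from E. coli lysate; bead-bound FITC arrestin peptide fluorescence measuring arrestin peptide binding to AP2; 0% = DMSO wells and 100% = excess unlabeled arrestin peptide control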). As to conditions: FITC arrestin peptide, at 10 µM, stronger effect = higher value.
Experiment [7] can be described thus: yeast V-ATPase proton transport modulators, S. cerevisiae, pHLuorin, HTS validation (AID 504600; in the data active = response above about 15%;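 also: plate controls were DMSO for no effect and reference compound for full effect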). As to conditions: S. cerevisiae pHLuorin cytosolic pH, at 10 µM, stronger effect = higher value.
Experiment [8] relates to anti-desmoglein-3 scFv antibody binding to human DSG3. Description: inhibitors of anti-DSG3 scFv binding to DSG3, pilot screen, biochemical, validation compound set, bead-based, flow cytometry (AID 588368;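 active = binding below the plate cutoff, the plate median minus 3 SD, with a reading above zero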;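 also: signal is the median channel fluorescence of bead-bound GFP antibody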). As to conditions: Protein G beads, DSG3-Fc, scFv-GFP binding, at 10 µM, stronger effect = lower value.
Experiment [9] concerns Botulinum neurotoxin type F light chain protease (Clostridium botulinum). The experiment can be described thus: Botulinum neurotoxin type F light chain protease inhibition, multiplex microsphere flow cytometry, validation set (AID 588459). As to conditions: multiplex microsphere protease substrate cleavage assay, at 10 µM, stronger effect = higher value.
The target in experiment [10] is Botulinum neurotoxin type A (Clostridium botulinum) (UniProt P0DPI0). The experiment can be described thus: BoNT/A light chain protease inhibitors, biochemical, multiplex microsphere flow cytometry, validation set (AID 588460). As to conditions: at 10 µM, stronger effect = higher value.
Chain of Botulinum neurotoxin type A (Clostridium botulinum) (P0DPI0 whole entry, looked up): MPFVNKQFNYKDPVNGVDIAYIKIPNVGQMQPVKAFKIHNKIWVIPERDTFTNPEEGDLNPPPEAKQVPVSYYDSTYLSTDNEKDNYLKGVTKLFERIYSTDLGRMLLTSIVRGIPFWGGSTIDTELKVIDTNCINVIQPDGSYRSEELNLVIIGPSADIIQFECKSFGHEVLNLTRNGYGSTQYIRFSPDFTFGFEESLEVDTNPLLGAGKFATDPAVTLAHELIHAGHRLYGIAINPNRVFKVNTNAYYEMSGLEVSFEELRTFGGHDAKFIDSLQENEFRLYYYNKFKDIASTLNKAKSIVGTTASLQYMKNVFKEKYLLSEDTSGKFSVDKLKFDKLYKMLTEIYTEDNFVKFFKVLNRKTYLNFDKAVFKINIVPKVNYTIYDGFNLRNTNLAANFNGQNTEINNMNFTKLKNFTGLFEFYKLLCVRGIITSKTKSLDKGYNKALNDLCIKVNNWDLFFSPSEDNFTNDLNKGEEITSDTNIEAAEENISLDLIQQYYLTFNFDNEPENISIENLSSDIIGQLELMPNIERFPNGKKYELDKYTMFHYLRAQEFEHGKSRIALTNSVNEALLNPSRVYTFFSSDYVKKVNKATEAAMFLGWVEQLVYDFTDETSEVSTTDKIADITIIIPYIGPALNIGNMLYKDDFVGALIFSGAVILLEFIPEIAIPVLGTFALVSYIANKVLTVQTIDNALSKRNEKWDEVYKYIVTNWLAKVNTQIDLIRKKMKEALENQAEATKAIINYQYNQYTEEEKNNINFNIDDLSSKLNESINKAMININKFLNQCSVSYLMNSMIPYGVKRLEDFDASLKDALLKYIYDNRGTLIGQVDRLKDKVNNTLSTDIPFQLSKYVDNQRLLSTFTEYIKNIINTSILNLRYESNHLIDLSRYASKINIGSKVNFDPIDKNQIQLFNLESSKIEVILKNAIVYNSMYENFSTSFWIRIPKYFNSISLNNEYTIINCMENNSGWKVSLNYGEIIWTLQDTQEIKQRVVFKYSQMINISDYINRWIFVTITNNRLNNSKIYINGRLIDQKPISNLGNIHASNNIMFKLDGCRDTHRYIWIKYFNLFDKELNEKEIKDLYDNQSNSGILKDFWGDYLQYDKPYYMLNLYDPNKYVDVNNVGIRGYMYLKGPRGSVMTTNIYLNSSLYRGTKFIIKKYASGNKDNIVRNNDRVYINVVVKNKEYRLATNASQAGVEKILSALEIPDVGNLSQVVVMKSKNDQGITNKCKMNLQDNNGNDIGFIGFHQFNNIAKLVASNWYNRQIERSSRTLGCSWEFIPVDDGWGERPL
The target of experiment [11] is Lethal factor (Bacillus anthracis) (UniProt P15917). Description: Lethal factor protease inhibitors, Bacillus anthracis, multiplex microsphere cleavage assay, validation set (AID 588461). As to conditions: flow cytometry, at 10 µM, stronger effect = higher value.
The nature of experiment [12]: inhibitors of fungal efflux pumps CDR1, CDR2, MDR1, pilot screen, validation compound set, multiplex, phenotypic (AID 588506;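 active = efflux inhibition above 0.42, the validation set average plus 4 SD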;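 also: Nile Red retained in cells so higher fluorescence means more efflux inhibition; 0 = negative control wells and 1 = enniatin B 25 µM full block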). As to conditions: S. cerevisiae pump-expressing triplex, Nile Red efflux flow cytometry; at 10 µM; stronger effect = higher value.
For experiment [13], the target named is ATP-binding cassette sub-family B member 6 (Homo sapiens) (UniProt Q9NP58). The experiment can be described thus: ABCB6 transporter inhibitors, pilot screen, K562-ABCB6 cells, flow cytometry, validation set (AID 588550;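 active = inhibition above the screen-wide mean plus 3 SD, about 51%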;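 also: 0% = DMSO wells and 100% = benzethonium chloride 70 µM positive control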). Particulars: K562-ABCB6 porphyrin accumulation, 1 h, at 10 µM, stronger effect = higher value.
Chain of ATP-binding cassette sub-family B member 6 (Homo sapiens) (Q9NP58 whole entry, looked up): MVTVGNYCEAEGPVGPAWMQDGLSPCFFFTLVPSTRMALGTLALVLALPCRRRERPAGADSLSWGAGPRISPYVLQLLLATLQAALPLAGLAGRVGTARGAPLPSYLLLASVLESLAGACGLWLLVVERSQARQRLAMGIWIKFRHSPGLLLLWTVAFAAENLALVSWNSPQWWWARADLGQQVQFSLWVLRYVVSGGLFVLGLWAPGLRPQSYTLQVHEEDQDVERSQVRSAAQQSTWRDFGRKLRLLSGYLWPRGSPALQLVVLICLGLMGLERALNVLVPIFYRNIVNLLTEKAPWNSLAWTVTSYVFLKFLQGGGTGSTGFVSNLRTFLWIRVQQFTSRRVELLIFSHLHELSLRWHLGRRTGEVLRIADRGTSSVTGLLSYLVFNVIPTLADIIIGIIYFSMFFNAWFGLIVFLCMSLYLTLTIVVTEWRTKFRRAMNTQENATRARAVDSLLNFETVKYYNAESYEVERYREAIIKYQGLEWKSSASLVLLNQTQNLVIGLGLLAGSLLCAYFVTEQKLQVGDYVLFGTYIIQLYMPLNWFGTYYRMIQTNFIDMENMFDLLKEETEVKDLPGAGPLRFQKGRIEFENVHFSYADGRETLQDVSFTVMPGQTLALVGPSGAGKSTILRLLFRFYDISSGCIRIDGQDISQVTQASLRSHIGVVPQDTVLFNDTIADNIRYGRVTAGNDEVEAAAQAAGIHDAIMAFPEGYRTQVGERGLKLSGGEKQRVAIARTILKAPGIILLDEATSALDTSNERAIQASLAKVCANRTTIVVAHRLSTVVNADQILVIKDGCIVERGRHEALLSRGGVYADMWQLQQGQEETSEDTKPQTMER
Experiment [14] can be described thus: promoters of myeloid differentiation in arrested cells, primary screen, cell-based, GFP/MAC1 double positive, flow cytometry, validation set (AID 588685;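 active = differentiation response of at least 50%, scaled between solvent and reference control, from cells with both markers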;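 also: compound exposure lasts four days before antibody staining and flow analysis; 0% = DMSO wells and 100% = 5 µM fulvestrant positive control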). Particulars: ER-HoxA9 marrow cells, stronger effect = higher value.
Experiment [15] in a line: RPL19A-GFP modulators, yeast TOR pathway, confirmation, cell-based, S. cerevisiae, flow cytometry, cherry picks, mother/daughter gates (AID 2270;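 active = GFP response below 50% of the DMSO control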). As to conditions: S. cerevisiae RPL19A-GFP strain, 3 h, at 10 µM, stronger effect = lower value, 100 = same GFP as DMSO wells.
The nature of experiment [16]: LAP4-GFP expression modulators in yeast, confirmation, cell-based, cherry picks, flow cytometry, mother/daughter gates (AID 2271;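 active = GFP response above 150% of the DMSO control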;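 also: ratio of sample to DMSO plate mean so 100% equals DMSO level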). As to conditions: S. cerevisiae LAP4-GFP strain, 3 h, at 10 µM, stronger effect = higher value.
The nature of experiment [17]: modulators of CIT2-GFP expression in yeast, confirmation, S. cerevisiae, GFP fusion, cherry picks, mother/daughter gates (AID 2274;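 active = GFP response above 150% of the DMSO level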). As to conditions: S. cerevisiae CIT2-GFP strain, flow cytometry, 3 h, at 10 µM, stronger effect = higher value.
The mark [18] stands for this setting: measured here: daughter cell gate.
Setting [19] is: measured here: mother cell gate.

Chain of AP-2 complex subunit beta (Homo sapiens) (P63010 whole entry, looked up, one chain of several): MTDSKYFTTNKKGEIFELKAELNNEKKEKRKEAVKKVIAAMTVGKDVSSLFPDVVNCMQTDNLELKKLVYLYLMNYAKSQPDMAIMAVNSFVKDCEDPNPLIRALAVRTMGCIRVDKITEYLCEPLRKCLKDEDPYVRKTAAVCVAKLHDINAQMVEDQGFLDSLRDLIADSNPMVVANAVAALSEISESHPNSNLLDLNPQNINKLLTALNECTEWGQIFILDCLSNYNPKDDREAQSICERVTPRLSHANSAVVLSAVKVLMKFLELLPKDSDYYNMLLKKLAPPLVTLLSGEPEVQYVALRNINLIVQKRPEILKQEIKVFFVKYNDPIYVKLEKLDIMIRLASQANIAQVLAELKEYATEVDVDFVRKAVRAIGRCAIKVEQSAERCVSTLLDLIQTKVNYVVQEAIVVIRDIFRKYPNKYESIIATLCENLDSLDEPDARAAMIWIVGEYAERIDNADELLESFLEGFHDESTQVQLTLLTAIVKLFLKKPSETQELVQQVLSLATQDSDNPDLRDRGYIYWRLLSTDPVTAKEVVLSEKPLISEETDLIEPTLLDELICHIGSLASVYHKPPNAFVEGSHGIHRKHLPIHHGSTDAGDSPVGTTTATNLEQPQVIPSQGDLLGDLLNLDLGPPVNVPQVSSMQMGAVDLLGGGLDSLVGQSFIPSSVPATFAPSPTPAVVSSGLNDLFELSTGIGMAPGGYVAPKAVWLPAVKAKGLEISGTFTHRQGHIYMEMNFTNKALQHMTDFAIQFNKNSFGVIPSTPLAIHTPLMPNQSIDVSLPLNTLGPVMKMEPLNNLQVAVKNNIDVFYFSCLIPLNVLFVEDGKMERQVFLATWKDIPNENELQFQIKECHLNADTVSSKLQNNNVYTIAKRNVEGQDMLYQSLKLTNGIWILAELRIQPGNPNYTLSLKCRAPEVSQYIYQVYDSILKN

The compound `COc1cc(/C=C2\C(=O)NC(=O)N(c3ccccc3)C2=O)c([N+](=O)[O-])cc1OC` came in with a double positive events in [1] of 61.7%. Further, the vesicle binding response in [1] was 106% (inactive). The inhibition (usually the drop in the measured response relative to a control, in per cent) in experiment [2] was 13.7% (inactive); in [6], 5.39% (inactive); in experiment [9] it was -4.1% (inactive); in [10], -1.1% (inactive); in experiment [11], -1.8% (inactive); in experiment [13], -21% (inactive). The superoxide response (% of plate) in experiment [3] is 102% (inactive). The aptamer binding inhibition in experiment [4] is 3% (inactive). The response in [5] is 0.05% (inactive); in [7] it was 3.62% (inactive). For the same compound, the binding (% of control) in experiment [8] was 105% (inactive). Further, in [12], the efflux inhibition (fraction of control) is -0.09 (inactive). In experiment [14], the differentiation response was -8.96% (inactive).
In [1], `CCC(COC(=O)c1cc(OC)c(OC)c(OC)c1)(c1ccccc1)N(C)C` (centres undefined) yielded a double positive events of 73.3%. Also, the vesicle binding response in experiment [1] was 306% (inactive). Besides, the inhibition in [2] was 1.44% (inactive); in experiment [6], -3.75% (inactive); in experiment [9], -3.5% (inactive); in experiment [10], -2.8% (inactive); in experiment [11] it was -8.8% (inactive); in experiment [13], 15% (inactive). Moreover, in experiment [3], the superoxide response (% of plate) was 93.6% (inactive). In addition, in experiment [4], the aptamer binding inhibition was 1% (inactive). Besides, the response was -24.8% (inactive) in [5] and -2.48% (inactive) in [7]. The binding (% of control) in experiment [8] is 98.7% (inactive). Moreover, the efflux inhibition (fraction of control) in experiment [12] is 0.04 (inactive). Besides, the differentiation response in experiment [14] was -3.02% (inactive).
For `CNC[C@H](O)c1cccc(O)c1`, the inhibition in experiment [9] is 1.5% (inactive); in [10] it was 2.2% (inactive).
`C[C@H]1CCCC(=O)CCCCCc2cc(O)cc(O)c2C(=O)O1` returned a double positive events in experiment [1] of 60.2%. Further, the vesicle binding response in experiment [1] was 160% (inactive). For the same compound, the inhibition in experiment [2] was 0.59% (inactive); in experiment [6], -10.7% (inactive); in experiment [9], -0.4% (inactive); in experiment [10], -1.7% (inactive); in experiment [11], 4.1% (inactive); in [13], 0% (inactive). Moreover, in [3], the superoxide response (% of plate) is 101% (inactive). Besides, in experiment [4], the aptamer binding inhibition was -1% (inactive). Moreover, the response in experiment [5] was -25.5% (inactive); in experiment [7], 6% (inactive). Further, the binding (% of control) in [8] is 106% (inactive). For the same compound, the efflux inhibition (fraction of control) in experiment [12] was -0.13 (inactive). Besides, the differentiation response in experiment [14] was 5.85% (inactive).
As to `CNCCC(Oc1ccc(C(F)(F)F)cc1)c1ccccc1` (centres undefined), the inhibition was -3.3% (inactive) in experiment [9] and 0.6% (inactive) in [10].
Take `CCC(C)N1C(=O)/C(=C\c2cnc(N(C)C)nc2)C(=O)NC1=S` (centres undefined): the GFP response vs DMSO is 104% (inactive) in [15], 98.4% in [15] (setting [18]) and 93.8% in [15] (setting [19]). For the same compound, the GFP response relative to DMSO in [16] was 97.4% (inactive). Further, the GFP response, % of DMSO is 106% (inactive) in experiment [17], 114% in experiment [17] (setting [18]) and 90.2% in experiment [17] (setting [19]).
Compound `CC12CCC3C(CC=C4CC5(CCC43C)OCCO5)C1CCC2=O` (centres undefined) came in with a double positive events in experiment [1] of 65.4%. Besides, the vesicle binding response in experiment [1] is 179% (inactive). Moreover, the inhibition in experiment [2] was -9.06% (inactive); in [6], -3.19% (inactive); in [9] it was 4.6% (inactive); in experiment [10], -0.8% (inactive); in experiment [11], 3.9% (inactive); in experiment [13], 15% (inactive). Moreover, in [3], the superoxide response (% of plate) is 95.3% (inactive). In addition, in [4], the aptamer binding inhibition is 3% (inactive). For the same compound, the response in experiment [5] was 0.6% (inactive); in experiment [7], 0.24% (inactive). The binding (% of control) in [8] was 108% (inactive). For the same compound, the efflux inhibition (fraction of control) in experiment [12] was -0.24 (inactive). The differentiation response in experiment [14] is -4.09% (inactive).
With `Cc1c2ccncc2c(C)c2c1[nH]c1ccccc12`, the double positive events in experiment [1] was determined as 61%. In addition, the vesicle binding response in [1] is 710% (inactive). For the same compound, in experiment [3], the superoxide response (% of plate) was 84.9% (inactive). For the same compound, the aptamer binding inhibition in experiment [4] was -5% (inactive). For the same compound, the results for the response in experiment [5] and in experiment [7] were -323% (inactive) and -2.57% (inactive), respectively. Besides, the inhibition is 5.87% (inactive) in experiment [6], 2.4% (inactive) in [9], 2.8% (inactive) in experiment [10] and 2% (inactive) in experiment [11]. In experiment [8], the binding (% of control) is 180% (inactive). Also, the efflux inhibition (fraction of control) in [12] is 0.3 (inactive). In experiment [14], the differentiation response was 18% (inactive).
